WRN inhibitor: inhibitors of human WRN helicase | WRN helicase unwinding, fluorescent forked duplex, kinetic | Potency, µM (highest dose often 114 µM), without a hit: at the highest dose activity change, negative = inhibition, actives largely listed as inhibitors | 360,000 compounds, 0.46% hits; also: potency is read from the fitted curve at half-maximal effect; % is scaled to controls: 0 for no effect and ±100 for the full control effect; nearly all actives have a fitted effect of over 55% in size
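Kinetic fluorescence helicase assay: unwinding of a quenched forked DNA duplex (100 nM final) with 2 mM ATP final raises red fluorescence (525/598 nm). Compounds sat 15 min at room temperature with 20 nM WRN beforehand.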
POLB inh: inhibitors of human DNA polymerase beta. P06746. Pol beta primer extension/strand displacement, fluorescence kinetic. Potency, µM (series often up to 114 µM), for the others: at the highest dose activity change, negative = inhibition, most hits filed as inhibitors. 340,000 compounds, 1.3% hits. AID 485314; also: potency is read from the fitted curve at half-maximal effect; % is scaled to controls: 0 for no effect and ±100 for the full control effect
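Values derive from four-parameter Hill fits of normalized kinetic data: reads at 0 and 10 min following addition of 50 nM substrate to 10 nM Pol beta preincubated 15 min with compound.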
PI5P4K alpha inh: inhibitors of human PI5P4K alpha. max response, %. PI5P4Kalpha enzyme, ADP-Glo luminescence, 60 min; stronger effect = lower value. P48426. 330,000 compounds, 1.2% hits; active = max response of -50% or lower; inconclusive = between -30% and -50%; inactive = -30% or higher; also: value at the top dose of about 77 µM; % is scaled to controls: 0 for no effect and ±100 for the full control effect
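Controls without substrate or without enzyme flank wells where PI5P4Kalpha converts substrate using 5 microM ATP (final). Incubation lasts 60 minutes at room temperature; ADP formed is read by ADP-Glo luminescence.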
Pol kappa inh-1: DNA polymerase kappa (human) inhibition; Q9UBT6; purified Pol kappa, fluorescent DNA synthesis assay, 10 min; Potency, µM (doses to about 107 µM), for the others: at the top dose activity, negative = inhibition, actives largely listed as inhibitors; 400,000 compounds, 0.53% hits; AID 588579; also: potency is read from the fitted curve at half-maximal effect; % is scaled to controls: 0 for no effect and ±100 for the full control effect
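Inhibition of 10 nM Pol kappa is measured by a fluorescent read-out at 0 and 10 min following addition of 50 nM substrate (final), with a 15-min room-temperature compound preincubation.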
Pol eta inh-1: inhibitors of human DNA polymerase eta; recombinant Pol eta, fluorescent DNA replication assay; Potency, µM (highest dose often 114 µM), for inactives: at the top dose activity change, negative = inhibition, usual class: inhibitors; 390,000 compounds, 1.2% hits; AID 588591; also: potency is read from the fitted curve at half-maximal effect; % is scaled to controls: 0 for no effect and ±100 for the full control effect
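Pol eta (10 nM) was preincubated with compounds for 15 min at room temperature, after which fluorescent replication substrate (50 nM final) was added to start the reaction. Fluorescence was read kinetically at 0 and 10 min.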
Pol iota inh: inhibitors of human DNA polymerase iota; Q9UNA4; Pol iota fluorescent replication assay, 10 min; Potency, µM (doses to about 115 µM), for inactives: top-dose activity, negative = inhibition, most hits filed as inhibitors; AID 588590; 390,000 compounds, 1% hits; also: potency is read from the fitted curve at half-maximal effect
Target sequence (Q9UNA4 whole entry, looked up): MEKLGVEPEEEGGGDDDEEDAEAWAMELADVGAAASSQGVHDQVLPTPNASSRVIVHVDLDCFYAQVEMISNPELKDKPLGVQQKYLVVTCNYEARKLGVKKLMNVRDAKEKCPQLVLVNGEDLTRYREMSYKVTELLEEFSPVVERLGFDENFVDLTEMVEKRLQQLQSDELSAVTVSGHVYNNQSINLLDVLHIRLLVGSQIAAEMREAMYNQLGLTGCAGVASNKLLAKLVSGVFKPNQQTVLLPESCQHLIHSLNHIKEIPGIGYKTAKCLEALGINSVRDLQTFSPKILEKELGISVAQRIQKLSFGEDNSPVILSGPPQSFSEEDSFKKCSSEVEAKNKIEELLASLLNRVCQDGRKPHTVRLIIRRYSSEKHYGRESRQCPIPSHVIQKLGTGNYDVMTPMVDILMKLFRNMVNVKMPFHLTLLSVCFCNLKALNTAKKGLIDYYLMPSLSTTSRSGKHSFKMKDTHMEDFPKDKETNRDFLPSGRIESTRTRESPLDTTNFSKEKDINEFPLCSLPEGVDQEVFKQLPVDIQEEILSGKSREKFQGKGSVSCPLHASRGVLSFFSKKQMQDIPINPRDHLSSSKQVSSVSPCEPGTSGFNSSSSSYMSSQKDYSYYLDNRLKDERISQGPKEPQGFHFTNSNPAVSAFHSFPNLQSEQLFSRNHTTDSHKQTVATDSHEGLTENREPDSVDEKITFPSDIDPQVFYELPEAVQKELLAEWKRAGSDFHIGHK
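Pol iota at 10 nM preincubated 15 min with compounds at room temperature; reaction started with fluorescent substrate, 50 nM final. Fluorescence read kinetically at 0 and 10 min; buffer-only wells as negative control.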
Pol kappa inh-2: confirmation of human DNA polymerase kappa inhibitors; 920 compounds, 76% hits; shares compounds with Pol eta inh-1; purified Pol-kappa, fluorescent strand-displacement substrate; Potency, µM, hits mostly inhibitors; AID 720501; also: potency is read from the fitted curve at half-maximal effect
Pol eta inh-2: Pol eta (human) inhibition, cherry-pick confirmation; Pol eta primer extension, TAMRA/BHQ fluorescence, 10 min; shares compounds with Pol eta inh-1; Potency, µM, hits mostly inhibitors; AID 720502; 2,600 compounds, 64% hits; also: potency is read from the fitted curve at half-maximal effect
Starred values were filed as active, the others as inactive; ? = inconclusive; . = not tested or not shown; [ ] = dose if it differs, or a comment. In the library only some 2.8% were active in any assay of this set; here they are far more common. Unless noted, calls follow the shape of the dose curve; as a rule, active = well fitted curve in the direction sought with a large enough effect; inconclusive = small, poorly fitted or top-dose-only effect, or another doubt; inactive = no such curve, though single readings can be large; an effect the other way counts as inactive or inconclusive.

SMILES	WRN inhibitor	POLB inh	PI5P4K alpha inh	Pol kappa inh-1	Pol eta inh-1	Pol iota inh	Pol eta inh-2	others
O=C(O)c1ccc(Cl)c(S(=O)(=O)Nc2ccc3cn[nH]c3c2)c1	-14.1%	22.4µM*	-20.6	?	17.8µM*	?	?
Cc1n[nH]c(C)c1S(=O)(=O)N1CCCC(C(=O)Nc2ccc(Cl)cc2)C1 (stereo not given)	.	4.4%	.	-3.6%	?	13.0%	.
COc1ccc(C)cc1NC(=O)c1ccc2c(c1)C(=O)N(Cc1ccncc1)C2=O	-4.9%	.	-6.6	-14.0%	-0.6%	18.6%	.
CCCC(=O)Nc1nnc(SCC(=O)NCc2ccco2)s1	-7.9%	?	-11.4	-8.2%	-7.6%	68.8%	.
CC1CCN(c2nn3c(=O)c(C(=O)NC(C)C)cnc3s2)CC1	.	3.6%	.	-2.6%	-2.9%	12.5%	.
Cc1nn(CC(=O)NC2C(=O)N3C(C(=O)O)=C(CSc4nnnn4C)CSC23)cc1Br (stereo not given)	-6.5%[11.6 µM]	31.6µM*	0.9	-19.1%	?	-26.3%	75.7*
COC(=O)c1ccccc1NC(=O)CCn1c(=O)c2cccn2c2cccnc21	.	31.5%	.	-6.1%	-10.9%	5.3%	.
Cc1cc(SCC(=O)N/N=C/c2ccc(O)cc2O)nc2ccccc12	-8.9%	1.8%	-13.1	-9.3%	-11.6%	12.1%	.
COc1ccc(NC(=O)CSc2nnc(-c3ccco3)n2C)cc1	7.6%	8.4%	-1.4	-24.7%	-11.2%	15.9%	.
COc1ccc(N2CCN(C(=O)CSc3nc4ccccc4nc3Cc3ccc(Cl)cc3)CC2)cc1	.	6.8%	.	-3.6%[60.1 µM]	-5.1%	-19.9%	.
O=c1c(C(c2c(O)nc3n(c2=O)CCS3)c2cccc3ccccc23)c(O)nc2n1CCS2	?	?	-76.4*	39.8µM*	22.4µM*	?	?
Cc1csc(=O)n1CCC(=O)OCC(=O)Nc1ncc(Cl)cc1Cl	-35.2%	.	-21.8	?	22.4µM*	?	?	Pol kappa inh-2=21.2*
CC(=O)c1cccc(NC(=O)CN2C(=O)C(=O)N(Cc3ccco3)C2=O)c1	-18.5%	.	-25.5	?	14.1µM*	50.1µM*	?
CCn1cc(C(=O)O)c(=O)c2cc(F)c(N/N=C/c3ccccc3[N+](=O)[O-])cc21	?	?	?	-4.3%	5.62µM*	13.2%	42.6*
Cc1oc2ccc(OCc3cccc(Cl)c3)cc2c1C(=O)O	4.3%	22.6%	?	-12.5%[60.1 µM]	-1.7%	2.0%	.
O=C(CCc1nnc2ccc(NCc3ccco3)nn12)Nc1ccccn1	-3.2%[11.6 µM]	?	-24.2	5.1%	28.2µM*	19.5%	?
O=C(O)CCN1CCc2ccccc21	-13.9%[57.1 µM]	?	4.1	?	17.8µM*	?	?
O=C(Cc1ccccc1)Nc1cccc([N+](=O)[O-])c1	-2.3%	-8.2%	0.0	-0.5%[60.1 µM]	8.7%	-3.8%	.
CCOC(=O)Cc1csc(-n2sc3ccccc3c2=O)n1	-22.0%[11.6 µM]	?	-106.9*	-27.6%	39.8µM*	-17.3%	?
Cn1c(-n2cccc2)c(-c2c(-c3ccccc3)[nH]c3c2c(=O)[nH]c(=O)n3C)c(=O)[nH]c1=O	.	15.8µM*	.	?	79.4µM*	79.4µM*	.	Pol kappa inh-2=?
C=CCOc1ccccc1/C=c1\sc2nc(=O)c(C)nn2c1=O	?	25.1µM*	.	50.1µM*	28.2µM*	10µM*	21.3*	Pol kappa inh-2=37.7*
O=C(Cc1cccs1)Nc1ccccc1	-4.7%	69.9%	2.2	-1.0%	-18.2%	5.8%	.
CN(C)c1ccc(/C=C/c2ccncc2)cc1	?	0.9%	1.9	-9.9%	5.0%	41.1%	.
CC(=O)c1ccc(N2CCN(C(=O)c3cc(S(=O)(=O)N4CCCCCC4)cn3C)CC2)cc1	.	1.1%	.	-16.6%[60.1 µM]	-20.4%	15.9%	.
O=C(O)c1cccc(N2CCCC2)c1	-9.1%[57.1 µM]	2.2%	-10.4	-14.3%	?	?	75.7*
SMILES	WRN inhibitor	POLB inh	PI5P4K alpha inh	Pol kappa inh-1	Pol eta inh-1	Pol iota inh	Pol eta inh-2	others
COc1ccc(/C=c2\sc3nc(-c4ccccc4OC)nn3c2=O)c(OC)c1	-9.2%	-23.5%	-4.8	-9.0%	?	7.0%	.
COc1cccc(/C=C/c2ccc3ccccc3[n+]2C)c1OC	.	.	.	-32.9%	.	2.3%	.
CCc1c(C)sc(NC(=O)CC#N)c1C#N	?	?	.	?	22.4µM*	44.7µM*	?
COCCN(C(=O)COC(=O)Cc1coc2cc(C)ccc12)c1c(N)n(Cc2ccccc2)c(=O)[nH]c1=O	?	.	?	?	20µM*	35.5µM*	60.1*
CCOc1ccc(OCC)c(NC(=O)C2CCN(S(=O)(=O)c3cn(C)cn3)CC2)c1	.	-4.2%	.	-0.8%[60.1 µM]	-19.4%	3.4%	.
Cc1c(Cl)c(C(F)F)nn1CC(=O)NC1C(=O)N2C(C(=O)O)=C(CSc3nnnn3C)CSC12 (stereo not given)	-12.4%[11.6 µM]	22.4µM*	-3.4	?	20µM*	?	75.7*
Cc1c(C(=O)Nc2ccc(F)c(F)c2)oc2ccc(S(=O)(=O)N(C)C3CCCCC3)cc12	.	-1.3%	.	-11.3%[60.1 µM]	-9.6%	22.0%	.
O=C(Cc1ccc(OCCc2ccccc2)cc1)NO	.	.	.	-3.3%	.	27.5%	.
C=C1CC[C@@H]2[C@](C)(CCC[C@@]2(C)/C=C/[C@@H](O)C(C)(C)O)[C@H]1CC(=O)NCCS(=O)(=O)O	-10.6%	.	6.1	?	17.8µM*	-10.3%	?
COc1cc(OC)c(NC(=O)c2ccc3nc(C(C)C)oc3c2)cc1Cl	.	1.3%	.	-1.8%[60.1 µM]	-10.2%	-10.5%	.
CC[C@@H](C)CN1C(=O)N[C@@H](c2ccccc2)C(C(C)=O)=C1C	?	.	?	?	22.4µM*	14.1µM*	75.7*
Cc1ccccc1OCC(=O)N/N=C/c1sc(=O)n(Cc2cccc(C(=O)O)c2)c1Cl	-30.3%	?	-2.6	-17.9%	?	?	?
COc1ccccc1-c1cc(-n2ccnc2)ncn1	.	.	.	2.5%[60.1 µM]	.	.	.
OCCCNc1c2ccccc2nc2ccccc12	-5.9%[11.6 µM]	17.8µM*	2.9	79.4µM*	-2.6%	22.4µM*	.	Pol kappa inh-2=?
COc1ccc(Cl)cc1NC(=O)c1c(NCc2ccc(C)o2)sc2c1CCCC2	.	1.8%	.	-9.1%[60.1 µM]	50.1µM*	?	?
Cc1cc(N)c2cc(NC(=O)/C=C/c3ccccc3Cl)ccc2n1	21.5%[11.6 µM]	50.1µM*	?	-24.8%	?	47.8%	67.5*

Compound activity (PubChem BioAssay)
